Consider 13 molecules from the antibiotic and cytotoxicity screens of Wong et al. (2023).

The campaign covered roughly 39,000 compounds. About 3,300 (8.5%) were called active. For the sample, actives were picked, then their nearest neighbours and some compounds at random.

The test has as its system HepG2. The test can be described thus: cytotoxicity call (relative viability < 0.9). Particulars: 10 µM.
For `N[C@H]1CCC[C@@H]1Cc1ccc(F)cc1`, the cytotoxicity call is “inactive”.

Take `C[C@@H]1CN([C@H](C)CO)C(=O)CCCn2cc(nn2)CO[C@H]1CN(C)C(=O)Nc1ccc2c(c1)OCO2`: the cytotoxicity call was “inactive”.

In the case of `C[C@@H]1CCCCO[C@@H](CN(C)Cc2ccccc2)[C@@H](C)CN([C@@H](C)CO)C(=O)c2cc(NS(=O)(=O)c3ccc(Cl)cc3)ccc2O1`, the cytotoxicity call was “inactive”.

Turning to `C[C@@H]1CCCCO[C@@H](CN(C)S(=O)(=O)c2cccs2)[C@@H](C)CN([C@H](C)CO)C(=O)c2cc(NC(=O)CCCCCC(=O)Nc3ccccc3N)ccc2O1`, the cytotoxicity call is “inactive”.

Take `CC(C)NC(=O)N(C)C[C@@H]1Oc2ccc(NS(=O)(=O)c3ccccc3)cc2C(=O)N([C@@H](C)CO)C[C@H]1C`: the cytotoxicity call is “inactive”.

Turning to `C[C@@H]1CCCCO[C@@H](CN(C)Cc2ccc3c(c2)OCO3)[C@@H](C)CN([C@@H](C)CO)C(=O)c2cc(NS(=O)(=O)c3ccc(Cl)cc3)ccc2O1`, the cytotoxicity call is “active”.

Take `C[C@@H]1CCCCO[C@H](CN(C)C(=O)Nc2ccccc2)[C@H](C)CN([C@@H](C)CO)C(=O)c2cc(NS(=O)(=O)c3ccc(F)cc3)ccc2O1`: the cytotoxicity call was “inactive”.

Take `C[C@@H]1CN([C@@H](C)CO)C(=O)c2cc(NC(=O)Cc3ccccc3)ccc2O[C@H]1CN(C)Cc1ccc(-c2ccccc2)cc1`: the cytotoxicity call was “active”.

For `Cc1ccc(S(=O)(=O)Nc2ccc3c(c2)CC(=O)N([C@@H](C)CO)C[C@H](C)[C@H](CN(C)Cc2ccc(Cl)c(Cl)c2)O3)cc1`, the cytotoxicity call is “active”.

For `C[C@@H]1CN([C@@H](C)CO)C(=O)c2cc(NC(=O)Nc3ccc4c(c3)OCO4)ccc2O[C@H]1CN(C)Cc1ccc(Oc2ccccc2)cc1`, the cytotoxicity call is “inactive”.

Turning to `COC[C@H](C)N1C[C@H](C)[C@@H](CN(C)Cc2ccc(Oc3ccccc3)cc2)Oc2c(NC(=O)c3ccncc3)cccc2C1=O`, the cytotoxicity call is “active”.

As to `Cc1noc(C)c1S(=O)(=O)Nc1ccc2c(c1)C(=O)N([C@H](C)CO)C[C@H](C)[C@@H](CN(C)C)OCCCC[C@H](C)O2`, the cytotoxicity call was “inactive”.

On to `C[C@@H]1CN([C@@H](C)CO)C(=O)c2cc(NC(=O)Cn3cnnn3)ccc2O[C@@H]1CN(C)Cc1ccc(C(=O)O)cc1`, for which the cytotoxicity call was “inactive”.
